Results: the supplement of paper PMC6897291

Columns and labels:
[1] = test system: U-2932; assay: growth inhibition by drug alone (1 - RLU/untreated control) (fraction); higher = stronger inhibition; settings: 177Lu-lilotomab satetraxetan 0 ug/ml
Method in brief: (§1)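 A radiolabelled anti-CD37 antibody conjugate (~600 MBq/mg) was applied for 18 h at 0.5 µg/ml to RIVA and 1 µg/ml to U-2932 cells, with untreated cells run alongside. All cells were washed and seeded at 3,000 cells/well onto library-printed plates at 10/100 nM (RIVA) or 10/1,000 nM (U-2932). Growth inhibition was based on RealTime-Glo luminescence compared with untreated no-drug wells. Daily reads began on day 3 after 1 h at 37°C, with each value being 1 − RLU/mean of the 48 such wells on that plate.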

[2] = test system: RIVA; assay: as above; settings: 177Lu-lilotomab satetraxetan 0 ug/ml
Method in brief: as §1

[3] = test system: U-2932; assay: growth inhibition by drug plus 177Lu-lilotomab satetraxetan (1 - RLU/untreated control) (fraction); higher = stronger inhibition; settings: 177Lu-lilotomab satetraxetan 1 ug/ml
Method in brief: as §1

[4] = test system: RIVA; assay: as above; settings: 177Lu-lilotomab satetraxetan 0.5 ug/ml
Method in brief: as §1

SMILES | growth inhibition by drug alone ([1]; 10 nM, time (day): 3) | growth inhibition by drug alone ([1]; 10 nM, time (day): 4) | growth inhibition by drug alone ([1]; 10 nM, time (day): 5) | growth inhibition by drug alone ([1]; 10 nM, time (day): 6) | growth inhibition by drug alone ([1]; 1000 nM, time (day): 3) | growth inhibition by drug alone ([1]; 1000 nM, time (day): 4) | growth inhibition by drug alone ([1]; 1000 nM, time (day): 5) | growth inhibition by drug alone ([1]; 1000 nM, time (day): 6) | growth inhibition by drug alone ([2]; 10 nM, time (day): 3) | growth inhibition by drug alone ([2]; 10 nM, time (day): 4) | growth inhibition by drug alone ([2]; 10 nM, time (day): 5) | growth inhibition by drug alone ([2]; 10 nM, time (day): 6) | growth inhibition by drug alone ([2]; 100 nM, time (day): 3) | growth inhibition by drug alone ([2]; 100 nM, time (day): 4) | growth inhibition by drug alone ([2]; 100 nM, time (day): 5) | growth inhibition by drug alone ([2]; 100 nM, time (day): 6) | growth inhibition by drug plus 177Lu-lilotomab satetraxetan ([3]; 10 nM, time (day): 3) | growth inhibition by drug plus 177Lu-lilotomab satetraxetan ([3]; 10 nM, time (day): 4) | growth inhibition by drug plus 177Lu-lilotomab satetraxetan ([3]; 10 nM, time (day): 5) | growth inhibition by drug plus 177Lu-lilotomab satetraxetan ([3]; 10 nM, time (day): 6) | growth inhibition by drug plus 177Lu-lilotomab satetraxetan ([3]; 1000 nM, time (day): 3) | growth inhibition by drug plus 177Lu-lilotomab satetraxetan ([3]; 1000 nM, time (day): 4) | growth inhibition by drug plus 177Lu-lilotomab satetraxetan ([3]; 1000 nM, time (day): 5) | growth inhibition by drug plus 177Lu-lilotomab satetraxetan ([3]; 1000 nM, time (day): 6) | growth inhibition by drug plus 177Lu-lilotomab satetraxetan ([4]; 10 nM, time (day): 3) | growth inhibition by drug plus 177Lu-lilotomab satetraxetan ([4]; 10 nM, time (day): 4) | growth inhibition by drug plus 177Lu-lilotomab satetraxetan ([4]; 10 nM, time (day): 5) | growth inhibition by drug plus 177Lu-lilotomab satetraxetan ([4]; 10 nM, time (day): 6) | growth inhibition by drug plus 177Lu-lilotomab satetraxetan ([4]; 100 nM, time (day): 3) | growth inhibition by drug plus 177Lu-lilotomab satetraxetan ([4]; 100 nM, time (day): 4) | growth inhibition by drug plus 177Lu-lilotomab satetraxetan ([4]; 100 nM, time (day): 5) | growth inhibition by drug plus 177Lu-lilotomab satetraxetan ([4]; 100 nM, time (day): 6)
COc1ccc(CNC(=O)Nc2ncc([N+](=O)[O-])s2)cc1 | -0.00788 | -0.00166 | 0.0195 | 0.136 | 0.0779 | 0.0745 | 0.0965 | 0.0679 | -0.12 | -0.122 | -0.158 | -0.156 | 0.108 | 0.0378 | -0.00577 | -0.0255 | -0.0555 | -0.0169 | 0.0364 | 0.187 | 0.116 | 0.138 | 0.159 | 0.289 | 0.496 | 0.573 | 0.599 | 0.609 | 0.44 | 0.479 | 0.489 | 0.47
CC(C=CC(=O)NO)=CC(C)C(=O)c1ccc(N(C)C)cc1 (centres undefined) [Trichostatin A (TSA)] | 0.0657 | 0.0558 | 0.00424 | -0.0676 | 0.98 | 0.983 | 0.983 | 0.983 | 0.0108 | -0.0626 | -0.0672 | -0.162 | 0.651 | 0.317 | 0.223 | 0.132 | 0.0166 | 0.0461 | 0.0335 | 0.0848 | 0.981 | 0.983 | 0.984 | 0.984 | 0.467 | 0.537 | 0.547 | 0.561 | 0.854 | 0.798 | 0.783 | 0.763
Nc1nc(Nc2ccc(S(N)(=O)=O)cc2)nn1C(=O)c1c(F)cccc1F | 0.0686 | 0.0712 | 0.0243 | -0.028 | 0.297 | 0.39 | 0.398 | 0.477 | 0.09 | -0.0123 | -0.071 | -0.232 | -0.0601 | -0.0559 | -0.0832 | -0.218 | 0.0456 | 0.07 | 0.0808 | 0.137 | 0.452 | 0.614 | 0.661 | 0.719 | 0.373 | 0.516 | 0.536 | 0.556 | 0.486 | 0.6 | 0.611 | 0.599
Oc1nc(-c2ccc(C(F)(F)F)cc2)nc2c1CSCC2 | 0.0264 | 0.0499 | -0.0107 | -0.0367 | 0.0107 | 0.081 | 0.0386 | -0.0985 | -0.012 | -0.067 | -0.12 | -0.313 | -0.101 | -0.117 | -0.135 | -0.199 | -0.00592 | 0.0339 | 0.0301 | 0.0994 | -0.0747 | 0.0641 | 0.0547 | 0.062 | 0.347 | 0.483 | 0.51 | 0.519 | 0.424 | 0.518 | 0.521 | 0.496
CCc1cc(Nc2nccc(-c3c(-c4ccc(OC)c(C(=O)Nc5c(F)cccc5F)c4)nc4ccccn34)n2)c(OC)cc1N1CCC(N2CCN(S(C)(=O)=O)CC2)CC1 | 0.0467 | -0.0848 | -0.0609 | -0.106 | -0.14 | -0.0216 | -0.0601 | -0.147 | 0.0601 | -0.0266 | -0.11 | -0.339 | 0.205 | 0.0778 | 0.0473 | -0.0711 | -0.00397 | 0.0169 | 0.0318 | 0.0887 | -0.153 | 0.0173 | 0.00224 | -0.0976 | 0.374 | 0.514 | 0.532 | 0.545 | 0.381 | 0.455 | 0.481 | 0.461
CS(=O)(=O)c1ccc(C(=O)Nc2ccc(Cl)c(-c3ccccn3)c2)c(Cl)c1 [Vismodegib (GDC-0449)] | 0.11 | 0.072 | -0.091 | -0.101 | 0.0775 | 0.075 | 0.0248 | 0.00134 | 0.089 | 0.121 | 0.101 | -0.0572 | -0.253 | -0.16 | -0.186 | -0.299 | 0.055 | 0.116 | 0.202 | 0.219 | 0.117 | 0.138 | 0.194 | 0.297 | 0.631 | 0.647 | 0.682 | 0.672 | 0.538 | 0.568 | 0.591 | 0.608
O=C1C(Cl)=C(NCCN2CCOCC2)C(=O)c2ncccc21 | 0.114 | 0.106 | 0.0132 | 0.0178 | 0.227 | 0.184 | 0.124 | 0.0852 | 0.0132 | 0.0904 | -0.00365 | -0.238 | 0.102 | 0.139 | 0.12 | 0.0933 | 0.114 | 0.165 | 0.247 | 0.272 | 0.201 | 0.211 | 0.241 | 0.349 | 0.584 | 0.632 | 0.638 | 0.641 | 0.591 | 0.62 | 0.626 | 0.631
